The panel holds about 83,000 compounds, 20% with a hit somewhere; the sample as a whole holds those more often.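 Cell lines were cultured in 96-well plates, exposed to a single compound concentration, and assessed for percent growth 48 hours later.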 Activity calls are given as the source filed them. How the source made its calls: active means growth percent below 10; inactive means the rest.
Legend:
Test in all cases: NCI-60 one-dose screen, 48 h (100 = growth as untreated, 0 = no growth, -100 = all killed)
Settings in all cases: 10 µM unless noted
HCT-15 colon = test system: HCT-15 colon
HT29 colon = test system: HT29 colon
SNB-75 CNS = test system: SNB-75 CNS
SNB-19 CNS = test system: SNB-19 CNS
U251 CNS = test system: U251 CNS
PC-3 prostate = test system: PC-3 prostate
SK-MEL-5 melanoma = test system: SK-MEL-5 melanoma
UACC-62 melanoma = test system: UACC-62 melanoma
LOX IMVI melanoma = test system: LOX IMVI melanoma
SK-MEL-28 melanoma = test system: SK-MEL-28 melanoma

Measured: growth

C#C[C@@]1(O)[C@@H](CO)O[C@@H](n2cc(Cl)c3c(N)ccnc32)[C@@H]1O
inactive: HCT-15 colon 50.8% | HT29 colon 38.7% | SNB-75 CNS 140% | SNB-19 CNS 89.9% | U251 CNS 16% | PC-3 prostate 36.7% | SK-MEL-5 melanoma 70.8% | UACC-62 melanoma 105% | LOX IMVI melanoma 42% | SK-MEL-28 melanoma 100%

Cc1nc2sc(C(=O)Nc3ccccc3Cl)c(N)c2cc1C(C)O (stereo not given)
inactive: HCT-15 colon 61.4% | HT29 colon 34.3% | SNB-75 CNS 72.8% | SNB-19 CNS 83.2% | U251 CNS 66.5% | PC-3 prostate 83.5% | SK-MEL-5 melanoma 80.7% | UACC-62 melanoma 68.2% | LOX IMVI melanoma 74.5% | SK-MEL-28 melanoma 84.7%

O=C(Nc1ccccc1)NS(=O)(=O)c1c[nH]c(=S)[nH]c1=O
inactive: HCT-15 colon 109% | HT29 colon 73.7% | SNB-75 CNS 89.2% | SNB-19 CNS 106% | U251 CNS 93.3% | PC-3 prostate 100% | SK-MEL-5 melanoma 104% | UACC-62 melanoma 99.5% | LOX IMVI melanoma 92.4% | SK-MEL-28 melanoma 116%

Nc1ccc2c(c1)C(=O)C(=O)c1c-2nc2ccccn12
inactive: HT29 colon 76.1% | SNB-75 CNS 37.5% | PC-3 prostate 24%
active: HCT-15 colon -29.8% | SNB-19 CNS 9.2% | U251 CNS 9.14% | SK-MEL-5 melanoma -99.8% | UACC-62 melanoma -85.3% | LOX IMVI melanoma -12.7% | SK-MEL-28 melanoma -28.9%

Cc1c(Cl)cccc1NC(=O)c1sc2nc3c(cc2c1N)CN(Cc1ccccc1)CC3
active: HT29 colon 8.14%
inactive: HCT-15 colon 33.6% | SNB-75 CNS 41.9% | SNB-19 CNS 38.4% | U251 CNS 31.9% | PC-3 prostate 43.1% | SK-MEL-5 melanoma 49.1% | UACC-62 melanoma 40.2% | LOX IMVI melanoma 40.4% | SK-MEL-28 melanoma 71.1%

O=C(Nc1nccs1)c1noc2ccccc12
inactive: HCT-15 colon 92.8% | HT29 colon 99.5% | SNB-75 CNS 87.9% | SNB-19 CNS 93.5% | U251 CNS 98.5% | PC-3 prostate 80% | SK-MEL-5 melanoma 91.5% | UACC-62 melanoma 88% | LOX IMVI melanoma 95.8% | SK-MEL-28 melanoma 103%

CNC(=O)c1cc(Oc2ccc3c(c2)sc2nc(-c4ccc(NC(C)=O)cc4)cn23)ccn1
active: SNB-75 CNS -0.726%
inactive: HCT-15 colon 53% | HT29 colon 34.7% | SNB-19 CNS 55.2% | U251 CNS 40.7% | PC-3 prostate 36.6% | SK-MEL-5 melanoma 31.7% | UACC-62 melanoma 46.7% | LOX IMVI melanoma 60.9% | SK-MEL-28 melanoma 70%

O=CN1N=C(c2ccc3c(c2)OCO3)CC1c1cccc(Nc2ccnc3cc(C(F)(F)F)ccc23)c1 (stereo not given)
inactive: HCT-15 colon 70.9% | HT29 colon 73.4% | SNB-75 CNS 89% | SNB-19 CNS 89.8% | U251 CNS 88.7% | PC-3 prostate 56.8% | SK-MEL-5 melanoma 50.7% | UACC-62 melanoma 55.2% | LOX IMVI melanoma 76% | SK-MEL-28 melanoma 100%

COc1ccc2[nH]c(=O)c(/C=C/C(=O)/C=C/c3ccc(O)c(OC)c3)cc2c1
active: HCT-15 colon 2.08% | HT29 colon -38.7% | U251 CNS -13% | PC-3 prostate 9.53% | SK-MEL-5 melanoma 9.36% | LOX IMVI melanoma -36%
inactive: SNB-75 CNS 59.8% | SNB-19 CNS 36.3% | UACC-62 melanoma 10.8% | SK-MEL-28 melanoma 16.8%

C=C1C(=O)O[C@H]2[C@H]1CC/C(C=Nc1c(N)cc(F)cc1Br)=C\CC[C@@]1(C)O[C@@H]21
inactive: HCT-15 colon 30.6% | HT29 colon 36.4% | SNB-75 CNS 91.2% | SNB-19 CNS 76.7% | U251 CNS 87.3% | PC-3 prostate 58.3% | SK-MEL-5 melanoma 96.9% | UACC-62 melanoma 90.1% | LOX IMVI melanoma 66.2% | SK-MEL-28 melanoma 80%

CN1C(=O)c2cc(Cl)nc3c(NC(=O)c4cccc(Cl)c4)c(Cl)c(NC(=O)c4cccc(Cl)c4)c1c23
inactive: SNB-75 CNS 75.3%
active: HCT-15 colon -83.9% | HT29 colon -57.7% | SNB-19 CNS 2.15% | U251 CNS -68.4% | PC-3 prostate -45.5% | SK-MEL-5 melanoma 4.57% | UACC-62 melanoma 6.83% | LOX IMVI melanoma -65.1% | SK-MEL-28 melanoma -32.2%

CCN1CCN(Cc2ccc(NC(=O)c3cccc(C#Cc4cccc5[nH]nc(N)c45)c3)cc2C(F)(F)F)CC1
active: HCT-15 colon -70.7% | HT29 colon -83% | SNB-75 CNS -60.8% | SNB-19 CNS -83.6% | U251 CNS -95.6% | PC-3 prostate -80.3% | SK-MEL-5 melanoma -97.2% | UACC-62 melanoma -77.1% | LOX IMVI melanoma -100% | SK-MEL-28 melanoma -82.9%

O=C(Nc1nc(-c2ccccc2Cl)cs1)c1cc(-c2ccc(Br)cc2)nc2ccccc12
inactive: HCT-15 colon 61.6% | HT29 colon 37.4% | SNB-75 CNS 96.8% | SNB-19 CNS 71% | U251 CNS 46.1% | PC-3 prostate 43.1% | SK-MEL-5 melanoma 27.9% | UACC-62 melanoma 48.8% | LOX IMVI melanoma 50% | SK-MEL-28 melanoma 80.3%
